Data from PubChem BioAssay AID1159580 (chemical genetic matrix, 2015).
Several values for one entry are separate records, joined by “and”; a condition that tells them apart may be missing. Equal entries are not always repeated. The campaign covered roughly 5,500 compounds. About 2,000 (36%) were called active. Not shown: some 18% with an inconclusive outcome. Rule as the data show it: active = normalized growth mostly below about 0.91 (no sharp cut-off); inconclusive = no clear call, values can overlap the other calls; inactive = mostly above about 0.92. Some of the results follow.

Experiment: chemical genetic growth profiling, strain panel (AID 1159580);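 also: tested at 20 µM; growth read once vehicle control cultures reached saturation at 30 °C; 1 = growth at the plate median or of vehicle wells; lower values mean less growth of the strain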
Conditions: S. cerevisiae deletion strains, growth OD

Measured: normalized growth

NNC(=O)c1ccncc1
inactive: locus YAL013W, strain DEP1, hits give low values 1.01 | locus YAL021C, strain ccr4, hits give low values 1.01 | locus YAL026C, strain drs2, hits give low values 0.991 | locus YAL030W, strain snc1, hits give low values 1.03 | locus YBL061C, strain skt5, hits give low values 1.01 | locus YBR009C, strain hhf1, hits give low values 0.986 | locus YBR021W, strain FUR4, hits give low values 1.01 | locus YBR023C, strain chs3, hits give low values 1.01 | locus YBR171W, strain sec66, hits give low values 1.02 | locus YBR229C, strain ROT2, hits give low values 1.01 | locus YBR231C, strain swc5, hits give low values 1.03 | locus YBR279W, strain paf1, hits give low values 1.01 | locus YCL011C, strain gbp2, hits give low values 0.984 | locus YCL016C, strain dcc1, hits give low values 0.981 | locus YCL029C, strain bik1, hits give low values 1 | locus YCL061C, strain MRC1, hits give low values 1.02 | locus YCL069W, strain vba3, hits give low values 1.02 | locus YCR088W, strain abp1, hits give low values 1.02 | locus YDL005C, strain med2, hits give low values 1.01 | locus YDL035C, strain GPR1, hits give low values 1.01 | locus YDL040C, strain nat1, hits give low values 1 | locus YDL074C, strain BRE1, hits give low values 1.03 | locus YDL101C, strain DUN1, hits give low values 1.01 | locus YDL185W, strain tfp1, hits give low values 0.991 | locus YDL192W, strain arf1, hits give low values 0.995 | locus YDR001C, strain nth1, hits give low values 1.02 | locus YDR069C, strain doa4, hits give low values 1.02 | locus YDR101C, strain arx1, hits give low values 0.997 | locus YDR137W, strain rgp1, hits give low values 0.989 | locus YDR159W, strain sac3, hits give low values 0.943 | locus YDR162C, strain NBP2, hits give low values 1.02 | locus YDR195W, strain ref2 1 | locus YDR297W, strain sur2, hits give low values 1.01 | locus YDR318W, strain mcm21, hits give low values 0.993 | locus YDR334W, strain swr1, hits give low values 1.01 | locus YDR335W, strain msn5, hits give low values 1.01 | locus YDR388W, hits give low values 0.992 | locus YDR392W, strain spt3, hits give low values 0.941 | locus YDR502C, strain sam2, hits give low values 0.993 | locus YEL003W, strain gim4, hits give low values 1.04 | locus YEL037C, strain rad23, hits give low values 1.02 | locus YEL061C, strain CIN8 (second series), hits give low values 1.01 | locus YEL061C, strain CIN8, hits give low values 1.01 | locus YER015W, strain faa2, hits give low values 1.01 | locus YER016W, strain bim1, hits give low values 1 | locus YER110C, hits give low values 0.988 | locus YER111C, strain swi4, hits give low values 1.01 | locus YER155C, strain BEM2 (second series), hits give low values 1.03 | locus YER155C, strain BEM2, hits give low values 1.01 | locus YER167W, strain BCK2, hits give low values 1 | locus YFR010W, strain ubp6, hits give low values 1.02 | locus YGL078C, strain dbp3, hits give low values 0.992 | locus YGL086W, strain mad1, hits give low values 1.01 | locus YGL167C, strain pmr1, hits give low values 1 | locus YGL173C, strain kem1, hits give low values 1.05 | locus YGL227W, strain vid30, hits give low values 1.02 | locus YGL240W, strain doc1, hits give low values 1.02 | locus YGL248W, strain PDE1, hits give low values 1.01 | locus YGL253W, strain hxk2, hits give low values 1.01 | locus YGR135W, strain pre9, hits give low values 0.971 | locus YGR252W, strain gcn5, hits give low values 0.943 | locus YHR013C, strain ard1, hits give low values 0.962 | locus YHR027C, strain rpn1, hits give low values 1.02 | locus YHR030C, strain SLT2, hits give low values 1 | locus YHR079C, strain IRE1 (second series), hits give low values 0.998 | locus YHR079C, strain IRE1, hits give low values 1.01 | locus YHR094C, strain hxt1, hits give low values 0.989 | locus YHR129C, strain ARP1, hits give low values 1.01 | locus YHR142W, strain chs7, hits give low values 1.01 | locus YHR200W, strain rpn10, hits give low values 1 | locus YIL066C, strain RNR3, hits give low values 1.02 | locus YIL073C, strain SPO22, hits give low values 1.01 | locus YIL125W, strain kgd1, hits give low values 1.01 | locus YIR030C, strain dcg1, hits give low values 1 | locus YJL092W, strain hpr5, hits give low values 1.01 | locus YJL095W, strain BCK1 (second series), hits give low values 1.01 | locus YJL095W, strain BCK1, hits give low values 1.02 and 0.991 | locus YJL115W, strain asf1, hits give low values 1.01 | locus YJL129C, strain trk1, hits give low values 1.02 | locus YJL134W, strain LCB3, hits give low values 1.01 | locus YJL154C, strain vps35, hits give low values 1.01 | locus YJL164C, strain tpk1, hits give low values 0.991 | locus YJL166W, strain qcr8, hits give low values 1.03 | locus YJL168C, strain set2, hits give low values 0.992 | locus YJL187C, strain SWE1 (second series), hits give low values 1.01 | locus YJR043C, strain POL32, hits give low values 1.01 | locus YJR066W, strain TOR1, hits give low values 0.932
